Our source for the Inhibition values is ChEMBL document CHEMBL4513146, “CO-ADD screening of Karazin Kharkiv National University (Ukraine) compounds”.

Entries with a potency or affinity are not part of this list.

In the assay the test system is Candida albicans. The settings on record: Concentration 32 ug.mL-1; ASSAY_TEST Inhibition of Fungal Growth; detection method Absorption (OD530).
As for `O=S(=O)(c1ccc2nncn2c1)N(Cc1ccccc1F)c1ccc2c(c1)OCCO2`, the Inhibition (in general, the change of the read-out against control, counted positive when it falls) stood at 7.13%. `Cc1ccc(-c2cc3c4nn(CC(=O)Nc5ccccc5Br)c(=O)n4ccn3n2)cc1C`: the Inhibition is on record as -0.22%.

With `CC(C)c1nnc2c(=O)n(CC(=O)Nc3ccc(F)cc3)c3ccccc3n12`, the Inhibition was 1.82%. With `O=c1c2sccc2n2c(=O)n(Cc3cccc(F)c3)nc2n1Cc1cccs1`, the Inhibition is given as 36.13%. In the case of `CC(=O)c1ccc(N2CCN(C(=O)CCc3nnc4c5cc(-c6ccccc6)nn5ccn34)CC2)cc1`, the Inhibition worked out at 3.08%.

For the molecule `Cc1ccc(-c2ccc3nn(CC(=O)Nc4ccc(Cl)c(C(F)(F)F)c4)c(=O)n3n2)cc1C`, the Inhibition turned out to be 5.4%.

Regarding `Cc1ccccc1Cn1nc2c(=O)n(-c3ccc(Br)cc3)ccn2c1=O`, the Inhibition stood at 0.14%. As to `Cn1c(=O)c2ccc(C(=O)NC3CCCC3)cc2n2c(SCC(=O)Nc3cc(F)ccc3F)nnc12`, the Inhibition is 0.81%. With `Cc1ccc(C)c(-c2cc3c4nnc(CCC(=O)NCCc5ccc(Cl)cc5)n4ccn3n2)c1` the figure was 1.56%. `CCc1nnc2c(SCC(=O)NCc3ccccc3Cl)nc3ccccc3n12`: the Inhibition is 1.39%. Then `Cc1ccc(NC(=O)Cn2nc3c(SCc4ccc(Cl)cc4)nccn3c2=O)cc1F`, with 3.39%; and `Cc1ccc(F)cc1NC(=O)CSc1nnc2ccc(C(=O)Nc3cccc(F)c3)cn12`, with -0.79%. With `COc1ccc(NC(=O)c2ccc3nn(CC(=O)N4CCN(c5ccccc5)CC4)c(=O)n3c2)cc1` the figure was 1.58%; with `COc1ccc(C(C)NC(=O)CCc2nnc3ccc(-c4ccc(C)cc4)nn23)cc1OC` (centres undefined), 8.51%.
